High-throughput results (PubChem BioAssay)
Lassa entry inh: Lassa virus entry inhibition | Lassa virus pseudotype entry inhibition, cell reporter | Potency, µM (titrated, usually from 37.9 µM), hits mostly inhibitors | 1.2% of 300,000 active | AID 540256; calls by dose curve; tested in HEK293 cells; also: nearly all actives have a fitted effect of over 50% in size
FBPA Giardia inh: blocks Giardia fructose-bisphosphate aldolase activity; A8B2U2; purified Giardia FBPA; Potency, µM (series often up to 59.6 µM), hits mostly inhibitors; 0.71% of 290,000 active; AID 2451; also: nearly all actives have a fitted effect of over 55% in size
Target sequence (A8B2U2 whole entry, looked up): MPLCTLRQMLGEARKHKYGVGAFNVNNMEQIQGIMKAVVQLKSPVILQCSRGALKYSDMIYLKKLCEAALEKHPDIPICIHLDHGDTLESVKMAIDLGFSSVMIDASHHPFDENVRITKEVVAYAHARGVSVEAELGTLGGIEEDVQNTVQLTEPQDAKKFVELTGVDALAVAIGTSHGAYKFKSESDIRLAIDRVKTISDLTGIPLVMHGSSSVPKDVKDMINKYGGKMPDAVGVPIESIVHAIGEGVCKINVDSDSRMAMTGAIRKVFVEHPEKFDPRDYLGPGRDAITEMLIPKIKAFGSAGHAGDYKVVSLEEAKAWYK
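40 nM FBPA preincubated 10 min at RT with compound (up to 57.5 uM final), then substrate plus GAPDH/TPI/NAD/arsenate coupling and diaphorase/resazurin added. Fluorescence read after 20 min at RT, 525/598 nm.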
FMDV antiviral: foot and mouth disease virus antiviral activity | 1.2% of 410,000 active | Potency, µM (top dose mostly 57.9 µM), actives largely listed as inhibitors | AID 1159524 | FMDV antiviral cell-based qHTS; calls by dose curve; tested in HEK293T cells; also: read-out not given here; nearly all actives have a fitted effect of over 45% in size
HCV inhibitor: inhibitors of hepatitis C virus infection | Potency, µM (highest dose often 41.8 µM), actives largely listed as inhibitors | 3.4% of 340,000 active | Huh7.5.1 HCVcc-Cre infection, luciferase reporter, 44 h
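After 44 h co-culture of compound, cells and HCVcc-Cre (~0.5 moi), substrate is added for 15 min at room temperature and luciferase measured over 15 sec. Cells were seeded at 1,000/well and pre-cultured 4 h.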
MARV entry inh: Marburg virus entry inhibition; 1.8% of 300,000 active; Marburg virus pseudotyped entry inhibition, cell reporter; AID 540276; Potency, µM (series often up to 37.8 µM), hits mostly inhibitors; calls by dose curve; tested in HEK293 cells
HCMV antiviral: human cytomegalovirus inhibition | HFF cells, HCMV-luciferase reporter, 72 h; stronger effect = lower value | activity change, negative = inhibition, % at 57.5 µM | 4.5% of 410,000 active; in the data active = activity change below about -60%; inconclusive = no clear call, values can overlap the other calls; inactive = above about -39%
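After 16 h attachment at 37C, HFF cells received test compound and HCMV-luciferase (1 PFU/cell); reporter luminescence read 72 h later, data normalized against buffer-only and known inhibitor Salinomycin.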
A number is an active result; n = inactive; u = inconclusive; x = not tested or not shown; ! = not active in a repeat; [ ] = another dose, or the depositor's remark. Compounds with a hit are over-represented: about 8.3% of the library has one in this group of screens. Unless noted, calls follow the shape of the dose curve; as a rule, active = well fitted curve in the direction sought with a large enough effect; inconclusive = small, poorly fitted or top-dose-only effect, or another doubt; inactive = no such curve, though single readings can be large; an effect the other way counts as inactive or inconclusive.

SMILES	Lassa entry inh	FBPA Giardia inh	FMDV antiviral	HCV inhibitor	MARV entry inh	HCMV antiviral
O=C(COc1ccc(F)cc1)NC1CC(=O)N(c2ccc3c(c2)OCCO3)C1 (stereo unspecified)	n	x	n	x	x	-108
CNCC(N)C(=O)O (stereo unspecified)	x	n	n	x	x	x
O=C(Nc1ccc(F)cc1)OC[C@@H]1CSCCS(=O)(=O)N1	u	x	x	x	x	n
CCCCc1ccc(NC(=O)CSC2=NN3CCCC(=O)N=C3S2)cc1	u	n	n	11.2µM	u	n
CCOc1ccc(CCNC(=O)c2cc3c(=O)oc4ccc(C)cc4c3s2)cc1OCC	n	x	n	x	n	n
COc1ccc(C2c3[nH]c4ccc(OC)cc4c3CCN2C(=O)Nc2ccccc2)cc1 (stereo unspecified)	u	x	u	x	x	-88.5
C[C@@]12CCC[C@H]1C1CC[C@H]3C[C@H](O)CC[C@]3(C)C1CC2 (stereo partly specified)	x	x	n	x	x	x
Cc1ccc(N(C)C(=O)N2CCN(S(=O)(=O)c3ccc(C)cc3)CC2)cc1	x	n	n	u	n	u
COc1ccccc1NC(=O)N1CC(=O)N2[C@H](C1)[C@@H](c1ccc(Br)cc1)[C@@H]2CO	x	x	x	x	x	n
CCOC(=O)N1CCN(S(=O)(=O)c2cc(OCC(=O)NC3CCCCC3)c(C)cc2Cl)CC1	n	n	n	n	u	-69.7
Cc1ccc(C)c(OCCn2c(CCNC(=O)C3CCCCC3)nc3ccccc32)c1	n	x	x	x	u	x
O=S(=O)(Nc1ccc(N2CCCCC2)cc1)c1ccc(F)cc1	x	n	n	n	x	-61.1
Cc1ccc(NCc2ccc(O)c3ncccc23)cc1	u	u	n	5.62µM	u	n
COc1ccc(CN2C(=O)C(n3c(C)ccc3C)c3cc(F)ccc32)cc1 (stereo unspecified)	x	x	x	x	x	n
COc1ccc(C(=O)Nn2c(SCC(=O)NC3CCCCC3)nc3ccccc3c2=O)cc1	u	n	13µM	n	u	n
Cc1cc(/C=C2\Sc3ccccc3N2C)cc(C)[n+]1CC1CCCO1 (stereo unspecified)	u	n	u	2.5µM	u	-100
Cc1ccc(NC(=O)CSc2nc(-c3ccco3)nc3cc(=O)[nH]n23)cc1	n	x	n	x	x	n
Cc1cccc2cc(C#N)c(SCC(=O)N3CC(=O)Nc4ccccc43)nc12	u	n	u	u	u	-96
O=[N+]([O-])c1cccc2c(N3CCCC3)ccnc12	u	n	u	3.55µM	u	-106.1
CCCc1[nH]nc2c1C(/C(C)=C/c1ccccc1)C(C#N)=C(N)O2 (stereo unspecified)	n	n	x	n	u	-83.5
CCC(=O)N1CCc2cc(Br)cc(S(=O)(=O)NCC3CCCO3)c21 (stereo unspecified)	n	n	n	n	u	n
Cn1c(C(=O)NCc2ccccc2)cc2oc3ccccc3c21	u	n	n	u	2.6µM	-89
Cc1nn(CCCC(=O)Nc2ccccc2C(F)(F)F)c(=O)c2c1sc1ccccc12	n	x	n	x	u	n
COc1ccc(CNC(=O)c2cccc3c(-c4cccnc4)coc23)cc1OC	x	x	u	x	x	-86.0
CN(C)CCCN(CCCNC(=O)/C=N\O)Cc1ccccc1	x	x	x	x	n	x
SMILES	Lassa entry inh	FBPA Giardia inh	FMDV antiviral	HCV inhibitor	MARV entry inh	HCMV antiviral
C=Cc1ccc(Cn2c(C)c(C(=O)NCc3cccc(C(F)(F)F)c3)sc2=O)cc1	x	x	n	x	x	n
O=C(OCC(=O)N1CCN(C(=O)c2ccco2)CC1)c1cn(-c2ccccc2)nc1-c1ccccc1	u	n	n	2.8µM	n	n
CN(CC(O)COc1ccccc1F)C1CCCCC1 (stereo unspecified)	n	n	n	n	u	n
CC1(O)/C=C\C=C(\CO)C2CC(C)(C)C2(O)CC1 (stereo unspecified)	x	n	n	x	x	x
O=C(CSc1nnc2c(n1)[nH]c1ccc(F)cc12)Nc1ccccc1F	u	n	n	n	n	n
CC(=NNC(=S)Nc1ccccc1Cl)c1ccccn1	0.25µM	x	n	u	u	-99
CC1CCCCN1CCCNC(=O)c1ccc2c(c1)sc1nc(-c3ccc(F)cc3)cn12 (stereo unspecified)	n	x	n	x	x	x
O=C(C=Cc1ccccc1)c1cccs1	n	x	u	n	u	n
COc1cccc(CNC(=O)c2sc3nc4n(c(=O)c3c2C)CCC4)c1	n	x	n	x	x	n
